# Six1-Eya2 inh: blocks human Six1 binding to Eya2. activity change, % (no concentration beside the values). Q15475+O00167. 360,000 compounds, 0.56% hits. AlphaScreen GST-Six1/His-Eya2 binding, biochemical; active compounds read low; in the data active = activity change below about -65%; inconclusive = mostly about -30% to -63%
#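 AlphaScreen luminescence read after one hour at 37 °C in darkness. Pin-transferred compounds met GST-Six1 and His-Eya2 protein (5X stock 250 nM/500 nM) plus glutathione donor and Ni-chelate acceptor beads (5X, 50 ug/mL).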
# USP2a inh: inhibitors of human ubiquitin-specific protease USP2a; O75604; USP2 core, Ub-CHOP2 coupled fluorogenic reporter, 485/531; Potency, µM (titrated, usually from 38.3 µM), for inactives: top-dose activity change, negative = inhibition, usual class: inhibitors; 330,000 compounds, 0.01% hits;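 note: potency is the fitted concentration of half-maximal effect; plate controls were DMSO wells for no effect and full inhibition by NEM control for full effect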
#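 Deubiquitinase activity read as fluorescence (485/531 nm) after Ub-CHOP2 cleavage activates the enterokinase reporter on its substrate; USP2 core 10nM, Ub-CHOP2 and substrate 25nM each, 30min compound preincubation then 60min RT; data normalized to NEM, curves fitted.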
# Eya2 inh: inhibitors of human Eya2 phosphatase activity; recombinant Eya2, OMFP fluorescence dephosphorylation (OMFP is methylfluorescein phosphate); Potency, µM (top dose mostly 76.9 µM), for inactives: at the top dose activity, negative = inhibition, usual class: inhibitors; 330,000 compounds, 0.006% hits; O00167; note: potency is the fitted concentration of half-maximal effect
#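 Eya2 (0.2 uM) preincubated 10 min at ambient with compound, then OMFP substrate added at 50 uM; 10 min reaction in 50 mM HEPES pH 7.5, 50 mM NaCl, 5 uM MgCl2, 0.05% BSA, 1 mM DTT. Fluorescence read at Ex 485/Em 525 nm.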
# RGS4 inh: inhibitors of human regulator of G protein signaling 4; Transcreener GDP fluorescence polarization, RGS4-accelerated GTP hydrolysis; Potency, µM (titrated, usually from 114 µM), inactives show at the top dose activity change, negative = inhibition, most hits filed as inhibitors; 390,000 compounds, 0.039% hits; note: potency is the fitted concentration of half-maximal effect; nearly all actives have a fitted effect of over 75% in size
#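 MLSMR compounds (23 nl, pin-transferred) preincubated 10 min at room temperature with a 500nM (2x) first reagent, then RGS4 at 900nM (2x) plus Transcreener GDP mix added; fluorescence polarization (620/688 nm) read before and after 90 min at 30 °C.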
# PI4K2A block: inhibitors of human PI4K2A. purified PI4K2A, ADP-Glo luminescence, 1 h; active compounds read low. activity change, negative = inhibition, % at 76.9 µM. 420,000 compounds, 0.13% hits. AID 1346378; in the data active = activity change below about -50%; inconclusive = mostly about -30% to -49%;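 note: -100% = wells without enzyme as full effect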
# Target sequence (Q9BTU6 whole entry, looked up): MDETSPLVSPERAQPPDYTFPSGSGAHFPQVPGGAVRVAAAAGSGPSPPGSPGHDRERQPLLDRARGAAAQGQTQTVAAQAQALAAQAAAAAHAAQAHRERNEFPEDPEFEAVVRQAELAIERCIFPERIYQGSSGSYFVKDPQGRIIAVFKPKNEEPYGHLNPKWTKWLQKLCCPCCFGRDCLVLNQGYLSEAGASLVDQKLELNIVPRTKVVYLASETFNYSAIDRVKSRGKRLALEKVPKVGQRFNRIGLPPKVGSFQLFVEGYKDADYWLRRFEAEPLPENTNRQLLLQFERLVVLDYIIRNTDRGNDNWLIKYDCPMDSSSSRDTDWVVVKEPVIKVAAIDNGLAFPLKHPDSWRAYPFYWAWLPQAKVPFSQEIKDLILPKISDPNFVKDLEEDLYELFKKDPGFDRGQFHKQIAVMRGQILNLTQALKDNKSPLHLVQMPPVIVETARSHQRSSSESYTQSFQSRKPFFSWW
#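 Compounds are screened against recombinant PI4K2A using PI as substrate and ATP, the latter dispensed at 300 microM. Reactions run one hour at ambient temperature before ADP-Glo detection; full inhibition defined by wells lacking enzyme.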
# CtBP-E1A inh: blocks the CtBP interaction with E1A | 340,000 compounds, 0.49% hits | AlphaScreen GST-E1A/His-CtBP binding, 1536-well; active compounds read low | AID 651724 | activity change, % (concentration not given with the values); in the data active = activity change below about -65%; inconclusive = mostly about -30% to -63%
#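 Steps: dispense buffer (Tris pH 8.0, NaCl 300 mM, TCEP 1 mM, BSA, Tween 20); add 5X protein mix (GST-E1A, His-CtBP, 125 nM each); pin 23 nL compound; 2 h at 37 °C, dark; add 5X beads (50 ug/mL); 1 h; read.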
# * hit, by the source's call; u = inconclusive; x = not tested or not shown; [ ] = remark or other dose. This is a sample that favours compounds with a hit; in the whole collection about 0.72% have one here. Unless noted, calls come from the whole dose curve; as a rule, active = well fitted curve in the direction sought with a large enough effect; inconclusive = small, poorly fitted or top-dose-only effect, or another doubt; inactive = no such curve, though single readings can be large; an effect the other way counts as inactive or inconclusive. Unless noted, % is set by controls: 0 for no effect and ±100 for the full control effect.
SMILES,Six1-Eya2 inh,USP2a inh,Eya2 inh,RGS4 inh,PI4K2A block,CtBP-E1A inh
Cc1ccc(Nc2cc(C)nn2-c2nc(C)cc(=O)[nH]2)cc1,-82*,-1%,-2%,6%,u,-81*
COc1ccc(OC)c(CN2C(=O)CN(S(C)(=O)=O)CC2(C)C(=O)NCc2ccccc2)c1 (stereo unspecified),22,x,x,x,-1,0
Cc1ccc(C2CCC3(CCC(=O)N3CCOC(=O)Nc3ccc(Br)cc3)CC2)cc1 (stereo unspecified),x,x,x,x,-2,x
CCCCc1cc(=O)oc2cc(C)c(CN3CCCC3)c(O)c12,-17,u,-1%,-49%,-17,-2
CCCSS/C(CCO)=C(\C)N(C=O)Cc1cnc(C)nc1N,x,x,x,x,0,x
O=C(COC(=O)/C=C/c1ccccc1[N+](=O)[O-])Nc1ccc(S(=O)(=O)N2CCOCC2)cc1,-5,-6%,-8%,-19%,-4,-5
c1ccc2nc(-c3nc4ccccc4[nH]3)ccc2c1,0,-1%,-7%,-8%,-66*,-2
CCOC(=O)C1=C(C)N[C@@]2(O)c3ccccc3C(=O)[C@@]12O,2,1%,-10%,-15%,-11,5
CC1Oc2ccccc2N(CC(=O)N(Cc2ccccc2)Cc2ccccn2)C1=O (stereo unspecified),3,-3%,8%,3%,-71*,0
CCOC(=O)c1ccc(NC(=O)CSc2nc(N)c(NC(=O)c3ccc(Br)o3)c(=O)[nH]2)cc1,-79*,3%,-2%,-30%,-20,u
O=C(Nc1cc(C(=O)Nc2ccccc2C(=O)O)cc(C(=O)Nc2ccccc2C(=O)O)c1)c1ccccc1,-69*,1%,-7%,-2%,-16,u
c1ccc(-c2nc(-c3ccccn3)nc(-c3ccccn3)n2)nc1,u,-3%,11%,15%,-5,u
O=S(=O)(O)c1cccc(N=Nc2c(O)ccc3ccccc23)c1,-20,-10%,-10%,-6%,-12,x
NC(=S)N=Nc1c(O)[nH]c2c(Cl)cc(Cl)cc12,u,x,x,-14%,0,u
CN(C)c1ccc(-c2[nH][nH]c(=O)c2NC(=O)c2ccccn2)cc1,-22,x,x,x,-64*,u
Cc1c(C)c2cccnc2c2ncccc12,-92*,0%,8%,-13%,-15,-95*
CCC(=O)NC(c1cc(Cl)c2cccnc2c1O)C(C)C (stereo unspecified),x,-5%,-20%,20%,1,x
NCCCCNCCCN,1,-7%,-1%,-2%[56.9 µM],-3,5
NC(c1ccccc1)c1csc(Nc2ccccn2)n1 (stereo unspecified),-89*,x,x,x,5,-90*
O=C(Nc1cccc(O)c1)C(=O)Nc1ccccn1,-11,6%,6%,10%,-64*,-3
O=C(O)CN(CCO)CCN(CC(=O)O)CC(=O)O,x,4%,-1%,x,x,x
O=C1CC(N2CCCN(Cc3ccccc3)CC2)=NC(=O)N1c1ccc(Br)cc1,x,x,x,x,-6,x
Cc1ccc(CCNC(=O)c2ccc(CSCc3ccccc3Cl)o2)cc1,x,x,x,8%,0,x
COC(=O)c1scc(-c2ccc(C)cc2)c1S(=O)(=O)Nc1cccc(C(F)(F)F)c1,x,x,x,7%,-9,x
Clc1ccc(-c2cnnc(-c3ccccn3)n2)cc1,-86*,0%,17%,28%,1,-84*
N#C/C(=C\c1coc2ccc(O)cc2c1=O)C(=O)Nc1nc2ccccc2s1,-75*,30%,u,u,-8,-87*
COc1ccc2c(c1)CCO[C@]21O[C@H](CCO)C[C@H](O)[C@H]1O,-1,x,x,x,-10,1
COCCCNC(=O)/C(C#N)=C/c1c(N2CCN(C)CC2)nc2c(C)cccn2c1=O,-3,-5%,8%,-2%,1,12

# Screening results deposited in PubChem BioAssay by National Center for Advancing Translational Sciences (NCATS).
